Measured values as given in ChEMBL document CHEMBL3988442, “University of Dundee, Small-Polar-MMV Screening Library” (2021).
Out of some 66,000 compounds screened, about 960 (1.5%) showed an effect of 50% or more. Shown is part of a subset that was picked to be rich in strong results.

System: Trypanosoma brucei
Assay: Trypanosoma brucei 72 hour study
Type: functional, organism-based
Set-up: scale not given: in the data most compounds retested in dose-response had high values

Row | SMILES | Percent Effect (30 µM, 30.03 µM) [%] | Percent Effect (30.3 µM, […]) [%]
1 | CC(C)CN1CCC2(C1)CN(c1ncccn1)C2.O=C(O)C(F)(F)F | -1.682 | 
2 | COc1cc(C2SCC(=O)Nc3n[nH]cc32)cc(OC)c1O (stereo not drawn) | 53.45 | 
3 | O=C(O)C(F)(F)F.O=C(O)C(F)(F)F.O=C(O)C(F)(F)F.c1cc(COC[C@]23COC[C@H]2CN(Cc2ccncc2)C3)ccn1 | -36.39 | 
4 | CNC(=O)c1ccc2c(c1)C1(CCN(C(C)C)CC1)C(=O)N2.O=C(O)C(F)(F)F |  | -29.31
5 | O=C(O)C(F)(F)F.O=C(O)C(F)(F)F.c1cnc(N2CC[C@@H]3CN(Cc4ccncc4)CCO[C@@H]3C2)nc1 |  | -15.11
6 | CC(Cc1cccc(F)c1)NCc1cnc(N2CCN(C)CC2)nc1 (stereo not drawn) | 94.94 | 
7 | CN(C)Cc1cncc2c1CCN(C1CCOCC1)C2.Cl.Cl.Cl |  | -35.22
8 | O=C(O)C(F)(F)F.O=C(O)C(F)(F)F.O=C([C@H]1C[C@H]2OCC[C@H]2N(Cc2cccnc2)C1)N1CCCCO1 |  | -300.7
9 | COCc1cncc2c1CCN(Cc1cccs1)C2.O=C(O)C(F)(F)F.O=C(O)C(F)(F)F |  | -85.33
10 | CN1CC2(CCNCC2)CC1C(=O)NCCCNc1cccnc1 (stereo not drawn) |  | -6.231
11 | Fc1cccc(CN2CCC3(CCN3c3ncccn3)C2)c1.O=C(O)C(F)(F)F (stereo not drawn) |  | -29.27
12 | CN(c1ncccc1C#N)C1CCN(CCc2ccncc2)CC1 | -5.163 | 
13 | O=C(O)C(F)(F)F.c1cnc(N2C[C@H]3CCN(Cc4ccncc4)C[C@H]3C2)nc1 |  | -2.942
14 | Fc1ccccc1CN1CCCC2(CCN(c3ncccn3)C2)C1 (stereo not drawn) |  | 102.7
15 | CCCN1C(=O)CC2(CCCNC2)C1=O.Cl (stereo not drawn) |  | -8.6
16 | Cc1cc(CC(C)NC2CCN(CC(C)C)CC2)[nH]n1 (stereo not drawn) | 11.44 | 
17 | Cc1cc(CN2C[C@@H]3COC[C@H](C(=O)N4CCCCO4)[C@@H]3C2)no1.O=C(O)C(F)(F)F |  | -104.8
18 | CCC1CNCc2cc3c(C)ccc(C)c3nc2O1 (stereo not drawn) |  | 58.28
19 | Cc1cc(N2CCC(NC(C)Cc3ccsc3)CC2)nc(C)n1 (stereo not drawn) | 18.53 | 
20 | Cc1cccc(CN2C(=O)C[C@H]3[C@@H]2CCN3CC2CC2)n1.O=C(O)C(F)(F)F.O=C(O)C(F)(F)F |  | 9.244
21 | COCCN1CCC2(COCc3cnc(-c4ccccc4)nc32)C1.O=C(O)C(F)(F)F (stereo not drawn) |  | -55.77
22 | c1cnc(N2CCCC3(CCN(Cc4ccsc4)C3)C2)nc1 (stereo not drawn) | 44.57 | 
23 | O=C(O)C(F)(F)F.O=S(=O)(C1CC1)N1CCOC2(CCCN(Cc3ccccn3)C2)C1 (stereo not drawn) |  | -44.45
24 | Cc1ccc2c(c1)C1(CCNCC1)CC2NC1CC1.Cl.Cl (stereo not drawn) |  | 15.24
25 | O=C(Cc1ccccc1)N1CCC2(CCN2Cc2ccc(F)cc2)C1.O=C(O)C(F)(F)F (stereo not drawn) |  | 10.12
26 | CC(C)n1ccc2ccc(C(=O)NC3CN4CCC3CC4)cc21 (stereo not drawn) | -12.75 | 
27 | COc1cc(C2SCC(=O)Nc3ccsc32)cc(OC)c1O (stereo not drawn) | 23.79 | 

Row | SMILES | Percent Effect (30 µM, 30.03 µM) [%] | Percent Effect (30.3 µM, […]) [%]
28 | Cc1ccc2c(c1)C(NC(C)C)CC21CCNCC1.Cl (stereo not drawn) |  | -30.38
29 | CC1CN(CCc2ccncc2)CCO1 (stereo not drawn) | -38.53 | 
30 | O=C(NCc1cnn2cccnc12)C1CC2(CCNCC2)CN1 (stereo not drawn) | 54.89 | 
31 | Cn1ccc2c(C(=O)NC3CN4CCC3CC4)cccc21 (stereo not drawn) | -26.79 | 
32 | COc1cc(C2SCC(=O)Nc3[nH]ncc32)cc2c1OCO2 (stereo not drawn) |  | 86.32
33 | Cc1ccc2c(c1)C(NC1CC1)CC21CCNCC1.Cl (stereo not drawn) |  | 51.53
34 | COc1ccc(C2SCC(=O)Nc3n[nH]cc32)c(OC)c1OC (stereo not drawn) | -21.04 | 
35 | COc1cc(OC)c(C2SCC(=O)Nc3n[nH]cc32)cc1OC (stereo not drawn) | 60.77 | 
36 | CCO[C@@H]1CC[C@H]2[C@H]1OCCN2CC1CCC1.O=C(O)C(F)(F)F | -19.35 | 
37 | COc1cc(C2SCC(=O)Nc3[nH]ncc32)c(OC)c2c1OCO2 (stereo not drawn) |  | 5.203
38 | CN(C)CCN1CCN(Cc2cccs2)Cc2cccnc21.O=C(O)C(F)(F)F.O=C(O)C(F)(F)F.O=C(O)C(F)(F)F |  | -59.56
39 | O=C(Nc1cccnc1)[C@H]1CN(Cc2nccs2)C[C@H]2OCC[C@@H]12.O=C(O)C(F)(F)F.O=C(O)C(F)(F)F.O=C(O)C(F)(F)F | 6.623 | 
40 | Cc1cc(N2CCC(NC(C)Cc3ccsc3)CC2)nc(N)n1 (stereo not drawn) | 101 | 
41 | COCCN1CCC12CCN(C(=O)c1ccc(C)nc1)C2.O=C(O)C(F)(F)F (stereo not drawn) |  | 8.313
42 | Cc1cccc(CN2CC[C@H]3OCC[C@@]3(C(=O)N3CCCO3)C2)n1.O=C(O)C(F)(F)F.O=C(O)C(F)(F)F |  | -52.48
43 | O=C(O)C(F)(F)F.O=C(O)C(F)(F)F.c1ccc(N2CC[C@@H]3CN(Cc4ccncc4)CCO[C@@H]3C2)cc1 |  | 99.05
44 | CC(C)N(C)Cc1cncc2c1CCN(CC(=O)N(C)C)C2.Cl.Cl.Cl |  | 7.599
45 | Cl.Cl.NCC1[C@H]2CN(CCc3ccccc3)C[C@@H]12 (stereo partly drawn) |  | 0.5802
46 | Cc1noc(C)c1CN1CC[C@H]2OCC[C@@]2(C(=O)N2CCCC2)C1.O=C(O)C(F)(F)F | -22.78 | 
47 | O=C(O)C1CC2(CCN(c3nccc4ccccc34)CC2)CN1 (stereo not drawn) | 23.73 | 
48 | Cc1noc(C)c1CN1C[C@@H]2COC[C@H](C(=O)N3CCCO3)[C@@H]2C1 |  | -103.2
49 | Cc1cccc(-c2ncc(CNC(C)Cc3ccncc3)cn2)c1 (stereo not drawn) |  | -157.2
50 | O=C(C[C@@H]1COC[C@H]2CN(Cc3cccnc3)C[C@@H]12)NCC1CC1.O=C(O)C(F)(F)F.O=C(O)C(F)(F)F |  | -16.86
51 | Cc1noc(C)c1CN1C[C@@H]2COC[C@@H](C(=O)N3CCCO3)[C@@H]2C1 |  | 79.91
52 | O=C(NCc1ccccn1)[C@]12COC[C@H]1CN(Cc1ccsc1)C2.O=C(O)C(F)(F)F.O=C(O)C(F)(F)F |  | -46.8
53 | O=C(O)C(F)(F)F.O=C(O)C(F)(F)F.c1cc(COC[C@]23COC[C@H]2CN(Cc2ccsc2)C3)ccn1 | 16.71 | 
